Where “and” joins values, the source holds several entries; their conditions need not be identical. Identical values can stand only once. Compounds without any hit were thinned out: in the full panel of roughly 79,000, 15% have a hit. Where a structure was tested more than once in an assay, its records may differ in their call. Calls of active or inactive are those of the source. Rule as the data show it: active = growth inhibition above about 70%; inactive = the rest.
Key:
[1] = NCI Yeast Anticancer Drug Screen. Data for the rad50 strain (AID 155);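 also: 0% = growth of vehicle-only cultures of the same strain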; conditions: S. cerevisiae rad50 strain growth inhibition, stronger effect = higher value
Procedure, shortened: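 Cells are treated with compound, grown, and their growth is then scored against vehicle-only cultures of the same repair-deficient yeast strain.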

[2] = NCI Yeast Anticancer Drug Screen. Data for the mec2-1 strain (AID 157); conditions: S. cerevisiae mec2-1 strain, stronger effect = higher value
Procedure, shortened: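 Mutant yeast (mec2-1) grown with compound; growth inhibition relative to vehicle control reported.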

[3] = NCI Yeast Anticancer Drug Screen. Data for the sgs1 mgt1 strain (AID 161);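 also: 0% = growth of cultures given vehicle only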; conditions: S. cerevisiae sgs1 mgt1 strain, stronger effect = higher value
Procedure, shortened: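 Yeast cells carrying a defined DNA-repair defect were exposed to test compounds. Growth inhibition was measured relative to vehicle-treated controls.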

[4] = NCI Yeast Anticancer Drug Screen. Data for the cln2 rad14 strain (AID 165);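 also: 0% = growth equal to vehicle treated cultures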; conditions: S. cerevisiae cln2 rad14 strain, stronger effect = higher value
Procedure, shortened: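 Readout is yeast growth inhibition versus vehicle-treated controls, using a strain with cln2 and rad14 alterations exposed to compound.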

[5] = NCI Yeast Anticancer Drug Screen. Data for the bub3 strain (AID 167); conditions: S. cerevisiae bub3 mutant strain, stronger effect = higher value
Procedure, shortened: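 Part of a panel of yeast mutants defective in DNA damage repair or cell cycle regulation. Each strain is grown with compound, and inhibition is calculated relative to solvent-treated cultures.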

[6] = NCI Yeast Anticancer Drug Screen. Data for the mlh1 rad18 strain (AID 175); conditions: S. cerevisiae mlh1 rad18 strain growth inhibition, stronger effect = higher value
Procedure, shortened: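 Genetically defined yeast (DNA repair-deficient) exposed to compounds; growth inhibition determined relative to vehicle.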

[7] = at 5.0 µM (retest, dose inferred, filed as 0.5)
[8] = at 50.0 µM (retest, dose inferred, filed as 5.0)

Measured: growth inhibition

Nc1nc(N)c2nc3c4ccccc4c4ccccc4c3nc2n1
active: [5]; at 50.0 µM 74.5%
inactive: [1]; [7] 2% | [1]; [8] 35% | [1]; at 50.0 µM 56.5% | [2]; [7] 1% | [2]; [8] 30% | [2]; at 50.0 µM 38.5% | [3]; [7] 0% | [3]; [8] 32% | [3]; at 50.0 µM 21.7% | [4]; [7] 1% | [4]; [8] 3% | [4]; at 50.0 µM 68.8% | [5]; [7] 7% | [5]; [8] 38% | [6]; [7] 5% | [6]; [8] 44% | [6]; at 50.0 µM 69.5%

O=NC1C(Br)C2CC1C1C(Cl)C(Cl)CC21 (configuration not stated)
active: [3]; at 50.0 µM 76.8%
inactive: [1]; [7] 6% | [1]; [8] 10% | [1]; at 50.0 µM 58.7% | [2]; [7] 12% | [2]; [8] 13% | [2]; at 50.0 µM 29.9% | [3]; [7] -5% | [3]; [8] 6% | [4]; [7] -2% | [4]; [8] -7% | [4]; at 50.0 µM 44.1% | [5]; [7] 1% | [5]; [8] -6% | [5]; at 50.0 µM 10.1% | [6]; [7] 25% | [6]; [8] 66% | [6]; at 50.0 µM 49.2%

CCN(CC)c1ccc(/C=C/c2ccnc3ccccc23)cc1
inactive: [1]; [7] -11% and 0% | [2]; [7] -3% and 1% | [3]; [7] 4% and -3% | [4]; [7] -10% and 7% | [5]; [7] 28% and -4% | [6]; [7] 17% and 16%
active: [1]; [8] 95% and 98% | [1]; at 50.0 µM 99% and 98.3% | [2]; [8] 98% and 99% | [2]; at 50.0 µM 99% and 97.8% | [3]; [8] 94% and 98% | [3]; at 50.0 µM 99.1% and 98.5% | [4]; [8] 97% and 98% | [4]; at 50.0 µM 98.6% and 97.5% | [5]; [8] 98% and 99% | [5]; at 50.0 µM 98.7% and 98.3% | [6]; [8] 97% and 98% | [6]; at 50.0 µM 98.3% and 97.4%

O=[N+]([O-])c1ccc(OCCN(Cc2ccccc2)Cc2ccccc2)c([N+](=O)[O-])c1
inactive: [1]; [7] 3% | [2]; [7] 3% | [2]; [8] 38% | [2]; at 50.0 µM 59.2% | [3]; [7] -11% | [3]; [8] 61% | [3]; at 50.0 µM 60.4% | [4]; [7] 4% | [4]; [8] 24% | [4]; at 50.0 µM 34.1% | [5]; [7] 3% | [5]; [8] 54% | [6]; [7] 5% | [6]; [8] 58%
active: [1]; [8] 70% | [1]; at 50.0 µM 71.5% | [5]; at 50.0 µM 71.5% | [6]; at 50.0 µM 74.8%

C=CCc1c2c(ccc(=O)c1O)-c1c(cc(OC)c(OC)c1OC)CCC2NC(C)=O (configuration not stated)
active: [1]; [8] 94% | [1]; at 50.0 µM 70.3% | [2]; [8] 98% | [3]; [8] 70% | [4]; [8] 93% | [4]; at 50.0 µM 72% | [5]; [8] 97% | [6]; [8] 97%
inactive: [1]; [7] -3% | [2]; [7] 4% | [2]; at 50.0 µM 60.5% | [3]; [7] -20% | [3]; at 50.0 µM 64.6% | [4]; [7] -12% | [5]; [7] -13% | [5]; at 50.0 µM 53.3% | [6]; [7] 8% | [6]; at 50.0 µM 67%

Nc1ccc2c(n1)NCC/C2=N\Nc1ccccc1
active: [1]; [8] 72% | [1]; at 50.0 µM 90.5% | [2]; at 50.0 µM 78.3% | [3]; at 50.0 µM 79% | [5]; [8] 91% | [5]; at 50.0 µM 87.8% | [6]; [8] 92% | [6]; at 50.0 µM 98%
inactive: [1]; [7] 1% | [2]; [7] -2% | [2]; [8] 60% | [3]; [7] -4% | [3]; [8] 69% | [4]; [7] -2% | [4]; [8] 23% | [4]; at 50.0 µM 60.9% | [5]; [7] -5% | [6]; [7] 0%

Oc1c(Cl)cc(Cl)c(Cl)c1Cl
active: [1]; [8] 94% and 98% | [1]; at 50.0 µM 85.2% and 98.3% | [2]; [8] 96% and 98% | [2]; at 50.0 µM 94.3% and 99.6% | [3]; [8] 98% and 86% | [3]; at 50.0 µM 80.5% and 99.3% | [4]; [8] 98% and 97% | [4]; at 50.0 µM 89.7% and 98.5% | [5]; [8] 85% and 96% | [5]; at 50.0 µM 88.8% and 99.1% | [6]; [8] 92% and 96% | [6]; at 50.0 µM 93.8% and 98.7%
inactive: [1]; [7] -2% and 11% | [2]; [7] 8% and 14% | [3]; [7] -3% and 3% | [4]; [7] 11% and -10% | [5]; [7] -3% and 39% | [6]; [7] 4% and 7%

N#CNC1=NCOCN1
inactive: [1]; [7] -3% | [1]; [8] 6% | [1]; at 50.0 µM -1.6% and 21.8% | [2]; [7] 2% | [2]; [8] 10% | [2]; at 50.0 µM 22.4% and 1.35% | [3]; [7] 2% | [3]; [8] -9% | [3]; at 50.0 µM 13.8% and 8.55% | [4]; [7] 4% | [4]; [8] 11% | [4]; at 50.0 µM 13.3% and 18.8% | [5]; [7] -12% | [5]; [8] -3% | [5]; at 50.0 µM 10.1% and -8.85% | [6]; [7] 12% | [6]; [8] 9% | [6]; at 50.0 µM 64.4% and 18.4%

O=C1c2ccccc2C(=O)c2cc(S(=O)(=O)O)ccc21
73% (active) and 25.7% (inactive): [1]; at 50.0 µM
77.7% (active) and 19.6% (inactive): [6]; at 50.0 µM
inactive: [1]; [7] 3% | [1]; [8] 27% | [2]; [7] 1% | [2]; [8] 26% | [2]; at 50.0 µM 36.2% and 36.1% | [3]; [7] 6% | [3]; [8] 42% | [3]; at 50.0 µM 67.7% and 37% | [4]; [7] 6% | [4]; [8] 30% | [4]; at 50.0 µM -26.8% and 9.95% | [5]; [7] 0% | [5]; [8] 22% | [5]; at 50.0 µM 67.3% and 44.7% | [6]; [7] 7% | [6]; [8] 41%

O=C1/C(=C\c2ccc([N+](=O)[O-])cc2)Sc2scc(-c3ccc(O)c(O)c3)[n+]21
inactive: [1]; [7] 6% | [2]; [7] -10% | [3]; [7] 14% | [4]; [7] -4% | [5]; [7] -19% | [6]; [7] 23%
active: [1]; [8] 93% | [1]; at 50.0 µM 83.2% | [2]; [8] 95% | [2]; at 50.0 µM 93.8% | [3]; [8] 96% | [3]; at 50.0 µM 94.9% | [4]; [8] 93% | [4]; at 50.0 µM 71.1% | [5]; [8] 98% | [5]; at 50.0 µM 92.5% | [6]; [8] 97% | [6]; at 50.0 µM 90.8%

O=C(CCl)Nc1ccc(C(=O)N/N=C/c2ccc(Cl)cc2)cc1
active: [1]; [8] 90% | [3]; [8] 70% | [5]; [8] 82% | [6]; [8] 80%
inactive: [1]; [7] 57% | [1]; at 50.0 µM -8.7% | [2]; [7] 26% | [2]; [8] 65% | [2]; at 50.0 µM -32.9% | [3]; [7] 42% | [3]; at 50.0 µM -21.8% | [4]; [7] 23% | [4]; [8] 57% | [4]; at 50.0 µM 7.05% | [5]; [7] 45% | [5]; at 50.0 µM -14.4% | [6]; [7] 41% | [6]; at 50.0 µM -27.7%

COc1cccc(NC(=S)N2CCCCC2)c1
inactive: [1]; [7] -158% | [1]; [8] -160% | [1]; at 50.0 µM 38.4% | [2]; [7] -51% | [2]; [8] -58% | [2]; at 50.0 µM -0.45% | [3]; [7] -69% | [3]; [8] -61% | [3]; at 50.0 µM -8.25% | [4]; [7] -69% | [4]; [8] -102% | [4]; at 50.0 µM -82.4% | [5]; [7] -60% | [5]; [8] -58% | [5]; at 50.0 µM 14.7% | [6]; [7] -132% | [6]; [8] -151% | [6]; at 50.0 µM 20.9%

CC(=O)OC(OC(C)=O)c1c2ccccc2cc2ccccc12
inactive: [1]; [7] 36% | [2]; [7] 15% | [3]; [7] 27% | [4]; [7] 14% | [5]; [7] 8% | [6]; [7] 23%
active: [1]; [8] 97% | [1]; at 50.0 µM 89.3% | [2]; [8] 96% | [2]; at 50.0 µM 93.2% | [3]; [8] 97% | [3]; at 50.0 µM 88.9% | [4]; [8] 92% | [4]; at 50.0 µM 91.1% | [5]; [8] 97% | [5]; at 50.0 µM 85.5% | [6]; [8] 97% | [6]; at 50.0 µM 85.7%

C#CC(C)(C)OC(=O)Nc1ccccc1
active: [1]; [8] 86% | [3]; [8] 80% | [5]; [8] 79% | [6]; [8] 80%
-10.1% (inactive) and 84% (active): [3]; at 50.0 µM
inactive: [1]; [7] 5% | [2]; [7] -14% | [2]; [8] 62% | [2]; at 50.0 µM 9.3% and 43.6% | [3]; [7] -2% | [4]; [7] 0% | [4]; [8] 14% | [4]; at 50.0 µM -53% and 2.95% | [5]; [7] -6% | [5]; at 50.0 µM -7.8% and 59.4% | [6]; [7] -3%
8.4% (inactive) and 86.7% (active): [6]; at 50.0 µM
12.6% (inactive) and 89.2% (active): [1]; at 50.0 µM
